We go through 12 molecules from ChEMBL document CHEMBL3988442, “University of Dundee, Small-Polar-MMV Screening Library” (2021).

For part of these data: Entries with a potency or affinity are not part of this list.

Set-up in all cases: scale not given: direction of the effect not stated beside the values
The target in assay [1] is Protein translocase subunit SecA (Escherichia coli (strain K12)) (UniProt P10408). Description: Assay to Identify E. coli SecA ATPase Inhibitors. It is filed as functional. Conditions: 30 µM.
Chain of Protein translocase subunit SecA (Escherichia coli (strain K12)) (P10408 whole entry): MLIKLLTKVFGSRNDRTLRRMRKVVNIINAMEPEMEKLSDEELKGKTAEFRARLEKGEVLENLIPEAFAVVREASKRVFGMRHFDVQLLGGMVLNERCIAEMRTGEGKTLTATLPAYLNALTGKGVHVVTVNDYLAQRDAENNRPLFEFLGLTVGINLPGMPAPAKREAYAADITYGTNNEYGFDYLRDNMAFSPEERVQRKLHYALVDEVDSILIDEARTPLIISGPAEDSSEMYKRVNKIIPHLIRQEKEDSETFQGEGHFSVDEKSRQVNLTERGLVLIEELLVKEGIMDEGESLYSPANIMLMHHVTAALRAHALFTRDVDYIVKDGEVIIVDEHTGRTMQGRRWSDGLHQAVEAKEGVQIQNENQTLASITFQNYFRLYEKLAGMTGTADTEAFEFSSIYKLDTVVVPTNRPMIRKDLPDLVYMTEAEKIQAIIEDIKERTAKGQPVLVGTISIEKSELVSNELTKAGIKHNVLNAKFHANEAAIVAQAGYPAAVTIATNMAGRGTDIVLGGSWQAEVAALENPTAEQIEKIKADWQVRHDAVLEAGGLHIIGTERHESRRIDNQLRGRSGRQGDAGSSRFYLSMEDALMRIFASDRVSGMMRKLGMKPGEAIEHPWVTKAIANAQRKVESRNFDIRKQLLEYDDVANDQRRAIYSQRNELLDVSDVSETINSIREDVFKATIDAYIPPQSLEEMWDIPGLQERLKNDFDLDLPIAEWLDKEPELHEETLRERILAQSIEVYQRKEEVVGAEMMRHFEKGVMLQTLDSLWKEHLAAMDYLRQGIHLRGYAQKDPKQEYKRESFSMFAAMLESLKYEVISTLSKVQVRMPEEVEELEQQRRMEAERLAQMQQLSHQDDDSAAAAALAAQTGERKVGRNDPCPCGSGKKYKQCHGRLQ
Assay [2] deals with T1, Ubiquitin-activating enzyme e1, putative (Leishmania donovani (strain BPK282A1)) (UniProt E9BSI1).
T1 sequence (whole entry): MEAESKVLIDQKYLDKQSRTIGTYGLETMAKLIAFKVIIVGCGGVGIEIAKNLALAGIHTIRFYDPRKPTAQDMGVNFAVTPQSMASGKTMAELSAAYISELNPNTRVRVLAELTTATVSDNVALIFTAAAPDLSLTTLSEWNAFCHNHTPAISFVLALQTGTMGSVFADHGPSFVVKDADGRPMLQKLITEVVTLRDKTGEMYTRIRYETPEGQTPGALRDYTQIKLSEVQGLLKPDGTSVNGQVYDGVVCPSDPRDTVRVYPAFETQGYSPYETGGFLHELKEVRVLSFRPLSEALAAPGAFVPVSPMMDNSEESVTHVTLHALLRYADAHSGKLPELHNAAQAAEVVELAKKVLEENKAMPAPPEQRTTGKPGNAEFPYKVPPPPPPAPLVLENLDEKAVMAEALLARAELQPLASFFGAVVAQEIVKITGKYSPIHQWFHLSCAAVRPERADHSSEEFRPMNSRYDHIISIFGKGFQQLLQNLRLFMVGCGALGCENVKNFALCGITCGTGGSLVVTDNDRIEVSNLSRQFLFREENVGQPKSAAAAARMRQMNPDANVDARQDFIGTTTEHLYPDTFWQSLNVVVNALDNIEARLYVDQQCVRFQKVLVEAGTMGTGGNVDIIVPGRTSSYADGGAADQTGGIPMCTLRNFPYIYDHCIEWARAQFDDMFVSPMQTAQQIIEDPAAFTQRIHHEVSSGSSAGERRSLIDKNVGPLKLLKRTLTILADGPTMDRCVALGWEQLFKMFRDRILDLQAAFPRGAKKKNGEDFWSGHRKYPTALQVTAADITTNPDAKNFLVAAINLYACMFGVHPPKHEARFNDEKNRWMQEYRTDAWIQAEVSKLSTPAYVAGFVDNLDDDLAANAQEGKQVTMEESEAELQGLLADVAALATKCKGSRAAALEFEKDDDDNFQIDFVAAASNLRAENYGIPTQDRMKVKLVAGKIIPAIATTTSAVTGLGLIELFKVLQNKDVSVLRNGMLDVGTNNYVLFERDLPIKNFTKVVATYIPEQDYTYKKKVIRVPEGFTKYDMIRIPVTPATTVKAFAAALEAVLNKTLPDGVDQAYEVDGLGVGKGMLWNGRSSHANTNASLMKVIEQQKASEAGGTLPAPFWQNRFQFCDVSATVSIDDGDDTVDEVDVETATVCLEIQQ
Briefly: Leishmania donovani Ubiquitin Activating Enzyme (LdE1). It is filed as functional. As to conditions: 30 µM.

Assay [3] addresses Sialic acid-binding Ig-like lectin 9 (Homo sapiens) (UniProt Q9Y336). Briefly: Hs-Siglec9 ALPHAscreen SOP 20170721. As to conditions: 10 µM. A general note: Bead proximity is the source of the signal in Alpha formats.
The next assay relates to Trypanosoma cruzi. Briefly: Trypanosoma cruzi phosphomannomutase and mannose-1-phosphate guanylyltransferase assay. Conditions: 10 µM. The class given is functional.
Assay [4] addresses T2, Arginase-2, mitochondrial (Homo sapiens) (UniProt P78540).
T2 sequence (whole entry): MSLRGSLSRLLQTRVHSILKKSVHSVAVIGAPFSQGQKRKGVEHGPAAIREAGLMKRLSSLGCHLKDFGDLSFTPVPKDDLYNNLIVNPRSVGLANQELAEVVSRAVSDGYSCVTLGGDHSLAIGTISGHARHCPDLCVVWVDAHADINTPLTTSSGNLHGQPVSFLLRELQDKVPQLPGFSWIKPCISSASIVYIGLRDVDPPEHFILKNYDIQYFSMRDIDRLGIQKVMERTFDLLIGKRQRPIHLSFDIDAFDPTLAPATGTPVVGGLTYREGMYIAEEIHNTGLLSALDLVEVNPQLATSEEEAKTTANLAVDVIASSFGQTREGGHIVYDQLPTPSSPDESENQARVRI
Description: in vitro enzyme assay to detect the production of urea directly proportional to the activity of Arginase II. Further: in the data most compounds retested in dose-response had high values. It is filed as functional. Conditions: 33.3 µM.

The target of assay [5] is T3, Proteasome subunit beta (Trypanosoma cruzi) (UniProt O96673).
T3 sequence (whole entry): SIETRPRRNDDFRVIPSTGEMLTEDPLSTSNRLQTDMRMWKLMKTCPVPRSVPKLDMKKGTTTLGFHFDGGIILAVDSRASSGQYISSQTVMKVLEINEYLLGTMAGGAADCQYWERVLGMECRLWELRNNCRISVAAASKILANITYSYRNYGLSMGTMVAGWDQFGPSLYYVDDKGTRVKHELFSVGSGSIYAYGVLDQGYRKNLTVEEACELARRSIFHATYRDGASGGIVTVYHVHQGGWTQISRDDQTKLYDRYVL
Description: Trypanosoma cruzi proteasome chymotrypsin-like activity (TcProtChymo) assay. Further: in the data most compounds retested in dose-response had high values. The class given is functional. As to conditions: 9.37 µM.

The species entered for another assay is Homo sapiens. Description: To identify inhibition of the IFN signalling (Jak-Stat) pathway via expression of an eGFP reporter gene under the control of an IFN-stimulated response element (ISRE) containing MxA promoter. The class given is functional. Conditions: 30 µM. In general terms: Reporter assays use an easily measured gene product as a stand-in for the process of interest.

Assay [6] addresses T4, Tyrosyl-tRNA synthetase, putative (Trypanosoma cruzi (strain CL Brener)) (UniProt Q4DSP6).
T4 sequence (whole entry): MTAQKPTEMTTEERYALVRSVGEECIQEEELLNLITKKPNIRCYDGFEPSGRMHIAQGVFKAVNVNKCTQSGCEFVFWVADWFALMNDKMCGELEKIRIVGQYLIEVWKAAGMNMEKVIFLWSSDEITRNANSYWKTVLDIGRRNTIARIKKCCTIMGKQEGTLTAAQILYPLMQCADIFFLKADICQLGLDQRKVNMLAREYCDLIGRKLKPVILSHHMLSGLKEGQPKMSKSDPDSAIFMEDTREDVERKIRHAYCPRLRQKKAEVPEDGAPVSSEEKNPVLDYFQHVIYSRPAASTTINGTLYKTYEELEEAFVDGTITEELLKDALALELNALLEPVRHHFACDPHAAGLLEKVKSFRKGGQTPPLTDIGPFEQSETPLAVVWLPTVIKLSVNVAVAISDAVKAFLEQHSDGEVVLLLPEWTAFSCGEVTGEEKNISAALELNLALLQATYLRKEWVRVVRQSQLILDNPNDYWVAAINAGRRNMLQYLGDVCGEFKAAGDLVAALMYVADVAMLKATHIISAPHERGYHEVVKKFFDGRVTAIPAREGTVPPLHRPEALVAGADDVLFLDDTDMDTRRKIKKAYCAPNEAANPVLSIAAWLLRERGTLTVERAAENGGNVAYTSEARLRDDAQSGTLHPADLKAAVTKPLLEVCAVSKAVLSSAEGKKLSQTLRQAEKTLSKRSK
Description: Trypanosoma cruzi tyrosyl tRNA synthetase (TcYRS) _High Tyrosine SOP. Further: in the data most compounds retested in dose-response had high values. The class given is functional. As to conditions: 30 µM.

Assay [7] has as its target T4, Tyrosyl-tRNA synthetase, putative (Trypanosoma cruzi (strain CL Brener)). Briefly: Trypanosoma cruzi tyrosyl tRNA synthetase (TcYRS) SOP. It is filed as functional. Conditions: 30 µM.
Assay [8] addresses Chromo domain-containing protein 1 (Saccharomyces cerevisiae (strain ATCC 204508 / S288c) (Baker's yeast)) (UniProt P32657). Briefly: ScCHD-1 Enzyme Inhibition Assay. Further: in the data most compounds retested in dose-response had high values. It is filed as functional. As to conditions: 30 µM.

Chain of Chromo domain-containing protein 1 (Saccharomyces cerevisiae (strain ATCC 204508 / S288c) (Baker's yeast)) (P32657 whole entry, the tested form may be a part): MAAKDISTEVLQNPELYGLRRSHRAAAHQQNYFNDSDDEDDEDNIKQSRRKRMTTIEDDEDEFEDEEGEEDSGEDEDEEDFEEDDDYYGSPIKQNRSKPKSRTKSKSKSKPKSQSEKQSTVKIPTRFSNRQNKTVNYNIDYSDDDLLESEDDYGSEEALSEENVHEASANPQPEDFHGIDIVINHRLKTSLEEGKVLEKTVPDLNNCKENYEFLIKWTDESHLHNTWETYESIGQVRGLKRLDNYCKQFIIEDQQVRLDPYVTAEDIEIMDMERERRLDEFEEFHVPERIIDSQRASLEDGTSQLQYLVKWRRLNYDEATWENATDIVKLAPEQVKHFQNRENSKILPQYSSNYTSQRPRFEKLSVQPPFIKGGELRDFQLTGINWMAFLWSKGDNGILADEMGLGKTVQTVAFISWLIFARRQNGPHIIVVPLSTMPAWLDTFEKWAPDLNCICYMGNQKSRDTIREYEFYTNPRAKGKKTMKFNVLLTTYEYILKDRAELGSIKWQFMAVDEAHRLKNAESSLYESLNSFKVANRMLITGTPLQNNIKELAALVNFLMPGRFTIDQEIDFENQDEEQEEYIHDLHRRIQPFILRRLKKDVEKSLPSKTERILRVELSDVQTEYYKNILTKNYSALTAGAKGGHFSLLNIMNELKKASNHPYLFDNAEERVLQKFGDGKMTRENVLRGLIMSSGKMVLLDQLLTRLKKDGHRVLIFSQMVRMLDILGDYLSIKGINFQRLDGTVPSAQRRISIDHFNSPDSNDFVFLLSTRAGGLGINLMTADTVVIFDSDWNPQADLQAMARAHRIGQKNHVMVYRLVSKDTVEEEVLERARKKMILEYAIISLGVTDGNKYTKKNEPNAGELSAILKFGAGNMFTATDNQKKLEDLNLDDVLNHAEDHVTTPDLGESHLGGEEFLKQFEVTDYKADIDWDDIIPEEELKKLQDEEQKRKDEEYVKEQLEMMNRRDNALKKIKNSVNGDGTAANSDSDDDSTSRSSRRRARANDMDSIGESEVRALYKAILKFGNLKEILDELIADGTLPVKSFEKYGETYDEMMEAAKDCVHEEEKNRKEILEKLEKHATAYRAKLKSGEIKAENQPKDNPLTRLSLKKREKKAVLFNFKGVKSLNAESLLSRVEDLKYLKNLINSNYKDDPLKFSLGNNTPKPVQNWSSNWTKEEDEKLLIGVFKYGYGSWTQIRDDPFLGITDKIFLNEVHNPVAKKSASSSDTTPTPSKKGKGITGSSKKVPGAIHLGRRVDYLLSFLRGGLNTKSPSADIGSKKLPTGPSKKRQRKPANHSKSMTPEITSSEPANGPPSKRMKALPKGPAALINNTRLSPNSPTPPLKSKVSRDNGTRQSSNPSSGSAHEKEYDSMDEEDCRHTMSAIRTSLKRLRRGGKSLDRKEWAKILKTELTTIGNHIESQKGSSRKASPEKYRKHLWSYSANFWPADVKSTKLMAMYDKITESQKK
Chain of Sialic acid-binding Ig-like lectin 9 (Homo sapiens) (Q9Y336 whole entry): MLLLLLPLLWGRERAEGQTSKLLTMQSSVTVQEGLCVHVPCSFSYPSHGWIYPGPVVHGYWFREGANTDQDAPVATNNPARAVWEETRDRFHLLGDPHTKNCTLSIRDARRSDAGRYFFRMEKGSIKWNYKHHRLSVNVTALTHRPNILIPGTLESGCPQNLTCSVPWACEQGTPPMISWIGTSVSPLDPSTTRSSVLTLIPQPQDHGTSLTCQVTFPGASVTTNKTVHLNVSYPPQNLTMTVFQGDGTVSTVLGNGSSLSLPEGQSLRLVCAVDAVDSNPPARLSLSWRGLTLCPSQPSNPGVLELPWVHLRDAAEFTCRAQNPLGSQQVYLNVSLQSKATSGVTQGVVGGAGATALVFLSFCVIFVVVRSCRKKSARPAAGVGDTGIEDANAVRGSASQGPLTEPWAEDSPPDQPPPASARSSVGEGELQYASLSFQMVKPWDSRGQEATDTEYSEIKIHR

Consider `Cc1cnc(CN2CCCC2c2noc(C)n2)cn1` (stereo not given), for which the Percent Effect in [1] was -3.01%; in assay [2], -2.67%; in assay [3] it was -1.58%; with Trypanosoma cruzi it was 0.602%; in assay [4], 0.444%; in assay [5], 14.5%. Further, the Percent Effect in the assay listed under Homo sapiens was -11.3%; in assay [6], 11.1%; in assay [7], 12.8%; in assay [8], -6.87%.

As to `CCc1ccsc1C(=O)N1CCN(C(=O)CC(F)(F)F)CC1`, the Percent Effect in [1] was found to be 2.23%; in assay [2] it was 18.2%; in assay [3], 11.7%; in the assay with Trypanosoma cruzi, 1.68%; in [4] it was 1.02%; in [5], 10.5%. Also, the Percent Effect in the assay listed under Homo sapiens is -19.1%; in assay [6], 6.86%; in assay [7] it was 23.5%; in assay [8], -4.02%.

For `O=C(CC1CC1)N1C[C@@H]2CCN(c3cnccn3)C[C@@H]2C1`, the Percent Effect in assay [1] is -1.69%; in assay [2], 14.3%; in [3] it was 4.05%; with Trypanosoma cruzi it was 1.69%; in [4], 0.913%; in assay [5], 5.06%. In addition, the Percent Effect is 16.8% in the assay filed under Homo sapiens, 5.8% in assay [6], 15% in assay [7] and -3.72% in assay [8].

In the case of `COc1ccc(CN2CCC3(CC2)CCN(CC(C)C)C3=O)cc1`, the Percent Effect in [1] is -1.79%; in assay [2] it was -1.3%; in [3], -0.794%; in the assay on Trypanosoma cruzi, -0.75%; in assay [4], -3.2%; in assay [5], -0.601%. Further, the Percent Effect was 6.85% in the assay listed under Homo sapiens, 0.966% in assay [6], 0% in assay [7] and -5.19% in assay [8].

As for `CCc1ccc(CN2CCC3(CC2)NC(=O)CC3c2ccncc2)o1` (stereo not given), the Percent Effect was -9.93% in assay [1]; 6.49% in assay [2]; -0.747% in assay [3]; -3.21% with Trypanosoma cruzi; -5.26% in assay [4]; 9.27% in [5]. In addition, the Percent Effect is -2.1% in the assay filed under Homo sapiens, 0.526% in assay [6], 7.69% in assay [7] and -2.68% in assay [8].

Consider `Cc1nn(C)c(N(C)C)c1CNC(C)COc1cccc(F)c1` (stereo not given), for which the Percent Effect in [1] was -4.28%; in assay [2], -5.2%; in [3] it was -1.85%; in the assay with Trypanosoma cruzi it was -6.16%; in [4], -2.66%; in assay [5], 5.26%. Further, the Percent Effect in the assay filed under Homo sapiens was 9.12%; in [6], -3.92%; in [7], -4.71%; in assay [8], -2.29%.

With `Cc1ncncc1C(=O)Nc1cnn(CC(=O)NC2CCCC2)c1`, the Percent Effect in assay [1] is -3.38%; in [2], 20%; in assay [3], 2.3%; with Trypanosoma cruzi, 2.96%; in assay [4], -0.443%; in assay [5], 10.8%. Besides, the Percent Effect in the assay filed under Homo sapiens is 8.96%; in [6] it was 1.06%; in assay [7], 12.5%; in assay [8] it was -20.3%.

On to `OC(COc1ccc(F)cc1)CN1CCC(Cn2cccn2)CC1` (stereo not given), for which the Percent Effect in [1] was 0.447%; in assay [2] it was 18.2%; in assay [3], 8.44%; with Trypanosoma cruzi, 0.933%; in assay [4], -5.12%; in assay [5], 6.14%. The Percent Effect is -5.99% in the assay listed under Homo sapiens, 10.8% in assay [6], 23.5% in assay [7] and -4.98% in assay [8].

Regarding `COCC(C)NC(=O)c1cc(Br)c2c(c1)OCCO2` (stereo not given), the Percent Effect is -0.916% in assay [1]; 5.33% in [2]; 4.72% in assay [3]; -4.82% in the assay on Trypanosoma cruzi; 8.43% in [4]; 8.74% in assay [5]. For the same molecule, the Percent Effect was 10.6% in the assay listed under Homo sapiens, -2.63% in [6], 2.56% in assay [7] and -7.03% in assay [8].

For `CC(O)(CN1CCC2(CC1)OCCO2)c1cccc(C(F)(F)F)c1` (stereo not given), the Percent Effect was 1.91% in assay [1]; 10.4% in assay [2]; 8.88% in [3]; -0.187% with Trypanosoma cruzi; -2.25% in assay [4]; 2.98% in [5]. In addition, the Percent Effect is 18.4% in the assay listed under Homo sapiens, 3.92% in [6], 21.2% in [7] and -7.48% in assay [8].

In the case of `NC(=O)NC(=O)CCN1CCCN(c2nccs2)CC1`, the Percent Effect is -0.41% in assay [1]; 10.7% in assay [2]; -0.94% in assay [3]; -4.02% in the assay on Trypanosoma cruzi; 3.1% in assay [4]; 9.41% in assay [5]. Besides, the Percent Effect is 13.6% in the assay filed under Homo sapiens, 7.89% in assay [6], 10.3% in assay [7] and -7.5% in assay [8].

Consider `O=C1NCCN(CC2CC2)C12CCN(Cc1ccco1)CC2`, for which the Percent Effect in [1] was -2.83%; in assay [2], 9.09%; in assay [3], -15.9%; in the assay with Trypanosoma cruzi, -9.45%; in assay [4], 2.83%; in assay [5], 18.8%. In addition, the Percent Effect is 10.4% in the assay listed under Homo sapiens, 2.63% in assay [6], -2.56% in assay [7] and -3.23% in assay [8].
